Bioassay records deposited in PubChem BioAssay by National Center for Advancing Translational Sciences (NCATS).
An excerpt weighted towards active compounds, which were near 7.9% of everything screened.
HCV inh = HCV inhibition | Potency, µM (titrated, usually from 41.8 µM), for inactives: at the highest dose activity change, negative = inhibition, usual class: inhibitors | AID 651820 | 340,000 compounds, 3.4% hits | Huh7.5.1 HCVcc-Cre infection, luciferase reporter, 44 h; active means well fitted inhibition curve with a large enough effect; inconclusive means small, poorly fitted or top-dose-only effect, or another doubt; inactive means no such curve, though single readings can be large or run the other way; further: potency means the concentration at half of the fitted maximal effect
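Reporter virus HCVcc-Cre (~0.5 moi) infects cells exposed to compound; seeding density 1,000 cells/well with 4 h settling beforehand. Luminescence, 15 sec read, taken 44 h post-infection following a 15 min RT substrate incubation.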
FMDV inh = blocks foot and mouth disease virus; FMDV antiviral cell-based qHTS; Potency, µM (top dose mostly 57.9 µM), without a hit: at the highest dose activity change, negative = inhibition, most hits filed as inhibitors; 410,000 compounds, 1.2% hits; AID 1159524; calls by dose curve; tested in HEK293T cells; further: read-out not given here; potency means the concentration at half of the fitted maximal effect; nearly all actives have a fitted effect of over 45% in size
Lassa entry inh = inhibitors of Lassa virus binding or cell entry. Lassa virus pseudotype entry inhibition, cell reporter. AID 540256. Potency, µM (series often up to 37.9 µM), for the others: at the highest dose activity change, negative = inhibition, hits mostly inhibitors. 300,000 compounds, 1.2% hits; calls by dose curve; tested in HEK293 cells; further: potency means the concentration at half of the fitted maximal effect; nearly all actives have a fitted effect of over 50% in size
MARV entry inh = blocks Marburg virus binding to or entry into cells. AID 540276. 300,000 compounds, 1.8% hits. Marburg virus pseudotyped entry inhibition, cell reporter. Potency, µM (highest dose often 37.8 µM), inactives show top-dose activity change, negative = inhibition, hits mostly inhibitors; calls by dose curve; tested in HEK293 cells; further: potency means the concentration at half of the fitted maximal effect
HCMV antiviral = inhibitors of human cytomegalovirus; HFF cells, HCMV-luciferase reporter, 72 h; hits give low values; activity change, negative = inhibition, % at 57.5 µM; 410,000 compounds, 4.5% hits; in the data active means activity change below about -60%; inconclusive means no clear call, values can overlap the other calls; inactive means above about -39%
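Cell-based, HFFs, 1000 cells/well, 16 h 37C; cpds in DMSO + HCMV-luc, MOI 1 PFU/cell; 72 h 37C; OneGlo luminescence after 5 min RT; norm. to buffer vs Salinomycin 10uM.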
Numbers without * were called inactive; ? = inconclusive; . = no result shown; ! = not active in a repeat; [ ] = dose if it differs, or a comment. On the % scale 0 is the no-effect control and ±100 the full control effect.

SMILES | HCV inh | FMDV inh | Lassa entry inh | MARV entry inh | HCMV antiviral
Cc1cnc(SCc2ccccn2)nc1C1CCCN(C(=O)c2scc3c2CCCC3)C1 (stereo not given) | . | 15.8µM* | . | . | .
COc1ccc(CNC(=O)CCn2c(=O)c3cccn3c3ccc(F)cc32)cc1OC | . | -7.5% | ? | . | -27.4
O=C(N/N=C/c1ccc[nH]1)c1ccc(COc2cccc3cccnc23)cc1 | 0.794µM* | 8.91µM* | ? | ? | -97.1*
Cc1ccc(NC(=O)CCCn2c(=O)c3cccn3c3cccnc32)c(Cl)c1 | . | -7.7% | ? | . | -32.5
CC(=O)Nc1ccc(NC(=O)c2nc(S(=O)(=O)Cc3ccc(F)cc3)ncc2Cl)cc1 | . | 31.6µM* | ? | ? | -99.8*
C[C@H](NC(=O)c1nc[nH]c1C(=O)N1CCNCC1)C(=O)OC(C)(C)C | 23.6% | -8.6% | . | . | -65.4*
CCOC(=O)N1CCC(NCCNC(=O)c2ccccc2)CC1 | 6.4% | 10.1% | 7.8% | -12.5% | -70.0*!
Cc1ccc(NC(=O)Cn2c(O)c(N=NC(N)=S)c3ccccc32)cc1 | ? | -23.6% | ? | 8.91µM* | -16.8
CCOC(=O)CC1CCCCN1C(=O)c1cc(COc2cccc3cnccc23)on1 (stereo not given) | 2.24µM* | 2.82µM* | . | . | -87.0*
CCOc1ccc(NC(=O)COC(=O)c2cc([N+](=O)[O-])ccc2N2CCOCC2)cc1 | ? | -23.6% | -8.8% | ? | -25.5
Cc1ccccc1NC(=NCCCN1CC1)Nc1ccccc1C | ? | -10.4% | 12.6µM* | 2.24µM* | -76.8*
O=C(Nc1ccc(S(=O)(=O)N2CCC(c3nc4ccccc4s3)CC2)cc1)c1ccccc1 | . | -29.5% | 1.4%[46.1 µM] | -4.9%[46.1 µM] | 5.6
CCOC(=O)c1sc2ccccc2c1S(=O)(=O)NCc1ccc(F)cc1 | . | 103.7% | -0.2%[46.1 µM] | . | -9.8
Cc1ccc(C)c2c1[nH]c1ccccc12 | 7.94µM* | -1.0% | -4.9% | 7.0% | 22.3
CC(=O)Nc1ccc2c(c1)CCc1ccccc1-2 | -21.1% | 32.3% | -0.1%[46.1 µM] | ? | -9.3
O=C(Nc1nc2c(s1)CCc1ccccc1-2)c1ccco1 | 31.6µM* | -7.7% | 17.5% | ? | 112.2
CC(C)CC(=O)n1nc(-c2ccco2)nc1NCc1ccc(Cl)cc1 | . | 27.5% | -5.0%[46.1 µM] | -1.2%[46.1 µM] | 24.1
CCCCN(C)CC(O)Cn1cc(/C=C/C(=O)c2cccs2)c2ccccc21 (stereo not given) | ? | -0.1% | ? | ? | .
COc1ccc2cc([C@H](C#N)C3CCCC3)ccc2c1 | . | . | . | . | -9.1
Cc1noc(C)c1NC(=O)N(C)C[C@@H]1Oc2c(NC(=O)NC(C)C)cccc2C(=O)N([C@@H](C)CO)C[C@@H]1C | 14.6% | -15.3% | . | . | 14.4
Cc1ccc(Nc2nc(N3CCOCC3)nc(N3CCOCC3)n2)cc1 | ? | -0.5% | -36.6% | 1.16µM* | -64.5*
O=C(/C=C/Nc1ccc(F)cc1F)c1cccs1 | -0.1% | 20µM* | 1.41µM* | ? | 49.2
CN1CCN(c2ncc3nc(-c4cccc(C#N)c4)c(=O)n(CCc4ccccc4)c3n2)CC1 | . | -7.3% | . | . | .
CCCNC(=O)c1nnsc1S(=O)c1ccc(Cl)cc1 (stereo not given) | ? | 35.5µM* | ? | ? | -101.5*
O=C(NC1CCCCC1)N1CCN(Cc2ccco2)CC1 | 11.2% | 13.5% | 8.7% | 13.0%[46.1 µM] | -63.2*
SMILES | HCV inh | FMDV inh | Lassa entry inh | MARV entry inh | HCMV antiviral
CC(=O)c1sc(N)c(C(=O)OC(C)C)c1C | 14.1µM* | 13.6% | ? | -14.9% | 126.8
CCCC(CCC)=NNc1ccc(S(=O)(=O)Nc2ccccc2OC)cc1[N+](=O)[O-] | 15.2% | -2.6% | ? | ? | -32.3
NS(=O)(=O)c1ccc(N2CCN(S(=O)(=O)Cc3ccccc3)CC2)nc1 | 11.3% | -6.9% | -10.3%[46.1 µM] | -20.8%[46.1 µM] | 26.6
O=C(NCCc1ccc(Cl)cc1)c1ccc2c(c1)N(Cc1ccccc1)CCS2 | . | -10.6% | 3.4%[46.1 µM] | 10.6%[46.1 µM] | 16.0
COc1ccc(-c2cnc(SCC(=O)Nc3ccc4c(c3)OCO4)n2Cc2ccco2)cc1 | 14.1µM* | ? | ? | ? | -24.3
O=C1CC(c2cccc(Br)c2)c2cc3c(cc2N1)CCC3 (stereo not given) | ? | ? | ? | ? | -65.4*
CC(C)COP(=O)(c1ccc(N(C)C)cc1)C(O)c1ccccc1F (stereo not given) | 3.55µM* | 22.1% | 5.7% | 7.8% | -5.5
CCn1c(N)c(C(=O)Nc2ccccc2C(=O)OC)sc1=S | 10µM* | 11.8% | -6.9% | 7.3% | -1.3
Cc1ccc(OCC(=O)N2N=C(C(F)(F)F)CC2(O)C(C)(C)C)cc1C (stereo not given) | -24.5% | ? | ? | ? | -90.8*
COc1ccc(C2Nc3ccccc3-c3nnc(SC)nc3O2)cc1C (stereo not given) | . | -15.3% | 18.0%[46.1 µM] | -7.0%[46.1 µM] | 12.6
COc1ccc(NC(=O)c2oc3ccccc3c2NC(=O)c2cc(C)cc(C)c2)c(OC)c1 | . | 3.0% | 6.8%[46.1 µM] | -1.2%[46.1 µM] | 0.6
COc1ccc(CCN2C(=O)c3ccccc3NC2c2cc(Cl)c(O)c(OC)c2)cc1 (stereo not given) | -13.0% | -5.2% | 5.62µM* | ? | -19.7
O=C(O)/C=C/C(=O)Nc1ccc(NC(=O)c2ccccc2)c(Cl)c1 | 8.91µM* | -0.9% | ? | ? | ?
CCOC(=O)C1CCCN(C(=O)c2cccc(NC(=O)c3nsc4ccccc34)c2)C1 (stereo not given) | . | 15.2% | ? | . | 69.6
COC(=O)C1CCN(Cc2ccc3c(c2)CN(C(=O)c2sc(C)nc2C)CCO3)CC1 | . | -7.6% | . | . | .
O=C(c1ccco1)N1CCc2[nH]nc(-c3ccc(Cl)cc3)c2C1 | 11.2µM* | ? | ? | -28.5%[46.1 µM] | -19.3
COc1ccc(C2C(C(N)=O)=C(C)Nc3nc(CCCO)nn32)c(OC)c1 (stereo not given) | . | -10.3% | 2.8%[46.1 µM] | -11.2%[46.1 µM] | 11.3
N#CCCn1c(=O)c(-c2cccs2)nc2cnc(N3CCNCC3)nc21 | . | -14.5% | . | . | .
O=C(NCCCN1CCN(c2ccccc2F)CC1)c1ccc2nc(N3CCCCC3)sc2c1 | . | -8.3% | ? | ? | 94.0
CCCCNCC1C(Oc2ccc(Cl)cc2)C(=O)N1c1ccccc1C (stereo not given) | ? | -22.8% | -19.8% | ? | -78.6*
O=C(c1cnccn1)N1CCc2ccccc2C1 | 13.4% | 17.1% | 10.9% | -1.7%[46.1 µM] | -100.3*
Cc1ccc2nc(NC(=S)NC(=O)c3ccco3)sc2c1 | -27.0% | 42.0% | ? | 3.9% | 27.4
CCc1ccccc1N(CC)C(=O)c1c(C)oc2ncn(C)c(=O)c12 | . | 7.1% | 27.6%[46.1 µM] | . | -4.7
